Assay results as given in PubChem BioAssay AID1159580 (chemical genetic matrix, 2015).
Several values for one entry are separate records, joined by “and”; a condition that tells them apart may be missing. Equal entries are not always repeated. In all, about 5,500 compounds went through this assay and about 2,000 (36%) were called active. About 18% were inconclusive and are not listed. Cut-off read from the data, not from the text of the source: active = normalized growth mostly below about 0.91 (no sharp cut-off); inconclusive = no clear call, values can overlap the other calls; inactive = mostly above about 0.92. This is one part of the list.

Experiment: chemical genetic growth profiling, strain panel (AID 1159580);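 note: tested at 20 µM; growth read once vehicle control cultures reached saturation at 30 °C; 1 = growth at the plate median or of vehicle wells; lower values mean less growth of the strain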
Conditions: S. cerevisiae deletion strains, growth OD

Measured: normalized growth

COc1c(O)cccc1O
inactive: locus YAL013W, strain DEP1, stronger effect = lower value 0.993 | locus YAL021C, strain ccr4, stronger effect = lower value 0.997 | locus YAL026C, strain drs2, stronger effect = lower value 1.04 | locus YAL030W, strain snc1, stronger effect = lower value 1.02 | locus YBL061C, strain skt5, stronger effect = lower value 1.02 | locus YBR009C, strain hhf1, stronger effect = lower value 1.01 | locus YBR021W, strain FUR4, stronger effect = lower value 1.04 | locus YBR023C, strain chs3, stronger effect = lower value 1.02 | locus YBR171W, strain sec66, stronger effect = lower value 1.03 | locus YBR229C, strain ROT2, stronger effect = lower value 1.01 | locus YBR231C, strain swc5, stronger effect = lower value 1.03 | locus YBR279W, strain paf1, stronger effect = lower value 1.02 | locus YCL011C, strain gbp2, stronger effect = lower value 1.04 | locus YCL016C, strain dcc1, stronger effect = lower value 1.02 | locus YCL029C, strain bik1, stronger effect = lower value 1.01 | locus YCL061C, strain MRC1, stronger effect = lower value 1.02 | locus YCL069W, strain vba3, stronger effect = lower value 1.03 | locus YCR088W, strain abp1, stronger effect = lower value 1.02 | locus YDL005C, strain med2, stronger effect = lower value 1.03 | locus YDL035C, strain GPR1, stronger effect = lower value 1.02 | locus YDL040C, strain nat1, stronger effect = lower value 1.01 | locus YDL074C, strain BRE1, stronger effect = lower value 1.09 | locus YDL101C, strain DUN1, stronger effect = lower value 1.01 | locus YDL134C, strain PPH21, stronger effect = lower value 1.06 | locus YDL185W, strain tfp1, stronger effect = lower value 1.02 | locus YDL192W, strain arf1, stronger effect = lower value 1.04 | locus YDR001C, strain nth1, stronger effect = lower value 1.02 | locus YDR069C, strain doa4, stronger effect = lower value 1.02 | locus YDR101C, strain arx1, stronger effect = lower value 1 | locus YDR137W, strain rgp1, stronger effect = lower value 1.04 | locus YDR150W, strain NUM1, stronger effect = lower value 0.999 | locus YDR159W, strain sac3, stronger effect = lower value 1.02 | locus YDR162C, strain NBP2, stronger effect = lower value 1.03 | locus YDR195W, strain ref2 1.02 | locus YDR297W, strain sur2, stronger effect = lower value 1.05 | locus YDR318W, strain mcm21, stronger effect = lower value 1.03 | locus YDR334W, strain swr1, stronger effect = lower value 1.03 | locus YDR335W, strain msn5, stronger effect = lower value 1.03 | locus YDR388W, stronger effect = lower value 0.996 | locus YDR392W, strain spt3, stronger effect = lower value 1.02 | locus YDR502C, strain sam2, stronger effect = lower value 1.03 | locus YEL003W, strain gim4, stronger effect = lower value 1.02 | locus YEL037C, strain rad23, stronger effect = lower value 1.02 | locus YEL061C, strain CIN8 (second series), stronger effect = lower value 1.02 | locus YEL061C, strain CIN8, stronger effect = lower value 0.973 | locus YER015W, strain faa2, stronger effect = lower value 1.02 | locus YER016W, strain bim1, stronger effect = lower value 1.02 | locus YER110C, stronger effect = lower value 1.02 | locus YER111C, strain swi4, stronger effect = lower value 1.02 | locus YER155C, strain BEM2 (second series), stronger effect = lower value 1.01 | locus YER155C, strain BEM2, stronger effect = lower value 0.997 | locus YER167W, strain BCK2, stronger effect = lower value 0.98 | locus YFR010W, strain ubp6, stronger effect = lower value 1.03 | locus YGL078C, strain dbp3, stronger effect = lower value 1.04 | locus YGL086W, strain mad1, stronger effect = lower value 1.03 | locus YGL167C, strain pmr1, stronger effect = lower value 1.03 | locus YGL173C, strain kem1, stronger effect = lower value 1.02 | locus YGL227W, strain vid30, stronger effect = lower value 1.02 | locus YGL240W, strain doc1, stronger effect = lower value 1.02 | locus YGL248W, strain PDE1, stronger effect = lower value 1.04 | locus YGL253W, strain hxk2, stronger effect = lower value 1.05 | locus YGR135W, strain pre9, stronger effect = lower value 1.04 | locus YGR252W, strain gcn5, stronger effect = lower value 1.13 | locus YHR013C, strain ard1, stronger effect = lower value 1.04 | locus YHR027C, strain rpn1, stronger effect = lower value 1.02 | locus YHR030C, strain SLT2, stronger effect = lower value 1.01 and 1.06 | locus YHR079C, strain IRE1 (second series), stronger effect = lower value 1.01 | locus YHR079C, strain IRE1, stronger effect = lower value 1.05 | locus YHR094C, strain hxt1, stronger effect = lower value 1.01 | locus YHR129C, strain ARP1, stronger effect = lower value 0.99 | locus YHR142W, strain chs7, stronger effect = lower value 1.07 | locus YHR200W, strain rpn10, stronger effect = lower value 1.02 | locus YIL066C, strain RNR3, stronger effect = lower value 1.01 | locus YIL073C, strain SPO22, stronger effect = lower value 1.14 | locus YIL125W, strain kgd1, stronger effect = lower value 1 | locus YIR030C, strain dcg1, stronger effect = lower value 1.02 | locus YJL092W, strain hpr5, stronger effect = lower value 1.02 | locus YJL095W, strain BCK1 (second series), stronger effect = lower value 1.02 | locus YJL095W, strain BCK1, stronger effect = lower value 1.11 and 1.04 | locus YJL115W, strain asf1, stronger effect = lower value 1.04 | locus YJL129C, strain trk1, stronger effect = lower value 1.06 | locus YJL134W, strain LCB3, stronger effect = lower value 0.999 | locus YJL154C, strain vps35, stronger effect = lower value 1.02 | locus YJL164C, strain tpk1, stronger effect = lower value 1.02 | locus YJL166W, strain qcr8, stronger effect = lower value 1.03 | locus YJL168C, strain set2, stronger effect = lower value 1.01 | locus YJL187C, strain SWE1 (second series), stronger effect = lower value 1.03
